PubChem BioAssay AID449762 (Southern Research Specialized Biocontainment Screening …, 2010)
Out of some 330,000 compounds screened, about 1,900 (0.58%) were called active. About 4% were inconclusive and are not listed. Rule as the data show it: inconclusive = inhibition above about 70% without an active follow-up result; inactive = below that. Only a sample is shown. Potency and affinity values are given separately.

Assay: M. tuberculosis growth inhibition, HTS (AID 449762);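 also: bacterial growth assessed after seven days of incubation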
Details: M. tuberculosis H37Rv growth inhibition, 7H9 media; at 25 µM; active compounds read high

Compound | inhibition
CC(C)(O)c1ccc2c(c1)CCC1C(C)(C(=O)O)CCCC21C (stereo not given) | -2.51% (inactive)
CC1(C(=O)O)CCCC2(C)c3cc(O)ccc3CCC12 (stereo not given) | -4.51% (inactive)
Cc1cc(CN(C)C(=O)C2CCC(=O)N(CCc3ccccc3)C2)n[nH]1 (stereo not given) | 8.05% (inactive)
CC(=O)Nc1ccc(SC(C)C(=O)NC(N)=O)cc1 (stereo not given) | -6.23% (inactive)
NC1=NC[C@@H](Cc2ccc(O)cc2)N1CCc1cccc2ccccc12 | 7.62% (inactive)
NC1=NC[C@H](Cc2ccc(O)cc2)N1CCc1cccc(F)c1 | -2.28% (inactive)
Cc1cc(=O)oc2cc(OCC(=O)N3CCCC3)ccc12 | -4.87% (inactive)
COc1ccccc1CCC(=O)NNC(=O)c1cccs1 | -0.29% (inactive)
CCCCCCCCCCOC(=O)Cn1c(COc2ccccc2)[n+](C)c2ccccc21 | 49.6% (inactive)
CCCCCCCCCCOC(=O)Cn1c(COc2ccccc2OC)[n+](C)c2ccccc21 | 54.7% (inactive)
COc1ccc([C@H]2CC(=O)C=C(c3cc4ccccc4c4ccccc34)C2)cc1 | -1.17% (inactive)
COc1ccc([C@H]2CC(=O)C=C(c3ccc(Br)c4ccccc34)C2)cc1 | 67.8% (inactive)
COc1ccc(-c2[nH]ncc2CN2CCCOc3c(cccc3OC)C2)c(OC)c1 | 9.33% (inactive)
O=C1CCCN1CCC(=O)N1CCCC(Nc2ccc(F)cc2)C1 (stereo not given) | -9.8% (inactive)
OC(CN1CCN(c2ccccc2Cl)CC1)c1ccccc1 (stereo not given) | 2.61% (inactive)
CC(=O)Nc1ccc(NC(=O)C/C(C)=N/NC(N)=S)cc1 | 3.29% (inactive)
C/C(CC(=O)Nc1cc(Cl)ccc1C)=N\NC(N)=O | 4.8% (inactive)
COc1ccc(C2(c3ccc(OC)cc3)NC(=O)N(CC(=O)Nc3ccc(C(=O)N(C)C)cc3)C2=O)cc1 | -1.84% (inactive)
CCN=c1scc(-c2ccco2)n1/N=C/c1ccc(O)cc1 | 28.5% (inactive)
CC(C)N=c1scc(-c2ccco2)n1/N=C/c1ccc(O)c(O)c1 | 9.93% (inactive)
COc1ccc(S(=O)(=O)Nc2ccccc2N2CCOCC2)cc1OC | 3.88% (inactive)
CC(Nc1cc(C)cc(C)c1)=[N+](C)CCNS(=O)(=O)c1ccc(Cl)cc1 | -13.9% (inactive)
Cc1ccc(-c2nsc3c(N4CCC(C(N)=O)CC4)ncnc23)cc1 | -5.48% (inactive)
O=c1c(C=NCc2ccccc2)c(NCc2ccccc2)nc2ccccn12 | 11.6% (inactive)

Compound | inhibition
COc1ccc(C(=O)N/C(N)=N/c2nc3ccccc3o2)cc1 | 43% (inactive)
COC(=O)CSc1nc2ccccc2o1 | 20% (inactive)
O=C(O)c1ccc(NS(=O)(=O)c2ccc3c(c2)OCCCO3)cc1 | 5.48% (inactive)
COc1ccc(N(CC(=O)NC2CCCCCC2)S(=O)(=O)c2ccccc2)cc1Cl | 11.1% (inactive)
O=[N+]([O-])c1ccc(Cl)c(-c2ccc(/C=N/n3cnnc3)o2)c1 | -1.71% (inactive)
O=[N+]([O-])c1cc(-c2ccc(/C=N/n3cnnc3)o2)ccc1Cl | 16.1% (inactive)
C/C=C1\COC(C(=O)NCCCN2CCCC2=O)(C(F)(F)F)C=C1C=C(C)C (stereo not given) | 2.64% (inactive)
CN(C(=O)CSC1=Nc2ccccc2C2=NC(c3ccccc3)C(=O)N12)C1CCCCC1 (stereo not given) | -5.75% (inactive)
NC(=O)CSC1=Nc2ccccc2C2=NC(c3ccccc3)C(=O)N12 (stereo not given) | 4.02% (inactive)
NC(=O)Cn1nc(-c2ccccc2)nc1-c1ccccc1 | -2.98% (inactive)
CCn1c(-c2ccccc2)ccc(C#N)c1=O | -2.43% (inactive)
CCOC(=O)Cn1c(-c2ccccc2)cc(SC)c(C#N)c1=O | 13.1% (inactive)
CCOC(=O)Cn1nnc(-c2ccccc2)n1 | -9.53% (inactive)
COc1cc2cnc(-c3ccccc3)cc2cc1OC | 61.6% (inactive)
CN(C)/C=N/NC(=O)c1ccc(Cl)cc1 | -3.16% (inactive)
O=C(CCCCCn1nnc2ccccc2c1=O)Nc1ccccc1F | -1.21% (inactive)
COc1ccc(CNC(=O)CN(Cc2ccc(Cl)cc2)S(=O)(=O)c2ccccc2)cc1 | -11.8% (inactive)
CC(=O)Nc1cc(-c2nn(C)c(=O)c3ccccc23)ccc1N1CCCCC1 | 5.24% (inactive)
CCC(=O)Nc1cc(-c2nn(C)c(=O)c3ccccc23)ccc1N1CCCCC1 | -0.54% (inactive)
CC(=Nc1ccc2c(c1)CCC2)c1c(O)n(-c2ccccc2)c(=O)[nH]c1=O | 0.86% (inactive)
Cc1cccc(CS(=O)(=O)Cc2ccc(C(=O)NCCCN3CCOCC3)o2)c1 | -7.1% (inactive)
COc1cc(Cl)c(C)cc1NC(=O)COC(=O)C(NS(=O)(=O)c1ccc(Cl)cc1)C(C)O (stereo not given) | -9.26% (inactive)
Cc1ccc(NC(=O)COC(=O)C(NS(=O)(=O)c2ccc(Cl)cc2)C(C)O)cc1 (stereo not given) | -2.52% (inactive)
OCC(CBr)(CBr)CBr | -6.91% (inactive)

Compound | inhibition
CCC1=NC(c2ccc(OC)cc2)N(O)C1(C)C (stereo not given) | -1.62% (inactive)
CC(O)(CS(=O)(=O)Cc1ccccc1)C(=O)Nc1cccc(C(F)(F)F)c1 (stereo not given) | 8.28% (inactive)
C(=N\Nc1nc(Nc2ccccc2)nc(N2CCOCC2)n1)/c1c[nH]c2ccccc12 | 41.1% (inactive)
Cc1[nH]c2ccccc2c1/C=N/Nc1nc(Nc2ccc(F)cc2)nc(N2CCOCC2)n1 | 62.1% (inactive)
Cc1ccc(C)c(S(=O)(=O)N2CCC(c3nc4c(nnn4Cc4ccc(F)cc4)c(=O)[nH]3)CC2)c1 | 7.99% (inactive)
O=c1[nH]c(C2CCN(S(=O)(=O)c3ccc4c(c3)OCCO4)CC2)nc2c1nnn2Cc1ccc(F)cc1 | 37.9% (inactive)
Cn1c(CC(=O)Nc2ccc(F)cc2)c(Sc2ccccc2)c2ccccc21 | 3.85% (inactive)
NC(=O)C1CCCN(C(=S)NCc2ccc3c(c2)OCO3)C1 (stereo not given) | -1.44% (inactive)
CCOc1cc(/C=C/C(=O)OCC(=O)NCC2CCCO2)cc(Cl)c1OC (stereo not given) | 1.07% (inactive)
O=C(C1CC1)N1N=C(c2ccc(Cl)cc2)CC1(O)C(F)(F)F (stereo not given) | 49% (inactive)
O=C(c1ccc(Cl)cc1)N1CCCC(c2ccccc2)=N1 | 2.03% (inactive)
CCN(CCO)C(=S)Nc1cc(S(=O)(=O)N(C)C)ccc1C | -0.4% (inactive)
CCOC(=O)c1c(C)[nH]c(C(=O)N2CCN(c3ccc(OC)cc3)CC2)c1C | 53.5% (inactive)
CCOC(=O)c1[nH]c(C)c(C(=O)N2CCN(c3ccc(OC)cc3)CC2)c1C | -0.98% (inactive)
C[C@H](CO)N1C[C@H](C)[C@H](CN(C)Cc2ccncc2)Oc2ccc(NC(=O)Nc3ccc(C(F)(F)F)cc3)cc2CC1=O | 62.2% (inactive)
CN(C)CCCNC(=O)c1ccc(-c2ccccc2)cc1 | -5.39% (inactive)
C=CCNC(=O)c1ccc(-c2nc(-c3ccccc3)cs2)cc1 | 1.66% (inactive)
O=C(NN=C1CCCC1)c1cccc(O)c1 | -8.1% (inactive)
CCCNC(=O)CSc1n[nH]c(=O)n1CCc1ccccc1 | 7.69% (inactive)
CCOC(=O)c1c(NC(=O)CCN2C(=O)c3cccc([N+](=O)[O-])c3C2=O)sc(C(=O)OC(C)C)c1C | 3.56% (inactive)
CCOc1ccc(Nc2nc(-c3cccnc3)cs2)cc1 | 4.09% (inactive)
CCOc1ccc(NC(=O)CC2CC(C)(C)OC2=O)cc1 (stereo not given) | -2.88% (inactive)
CC(=O)Nc1ccc(NC(=O)C(C)OC(=O)c2cc(S(=O)(=O)N(C)C)ccc2N2CCCC2)cc1 (stereo not given) | 1.92% (inactive)
Cc1ccc(C2=NC(C)(C)NC2=O)cc1 | 11.8% (inactive)

Compound | inhibition
O/N=C/c1ccnc(SCc2ccccc2)n1 | 16.4% (inactive)
CSc1nccc(N/N=C/c2ccccc2)n1 | 0.53% (inactive)
CC(CN1CCC(O)CC1)c1ccccc1 (stereo not given) | -0.24% (inactive)
Clc1ccccc1CNC1CN2CCC1CC2 (stereo not given) | -2.13% (inactive)
FC(F)(Cl)c1nnc2ccc(Sc3ccccn3)nn12 | 2.59% (inactive)
FC(F)(F)c1nnc2ccc(N3CCCC3)nn12 | -7.59% (inactive)
COC(=O)c1cnc2ccccc2n1 | -3.05% (inactive)
O=C(OCc1c(F)cccc1Cl)c1cnc2ccccc2n1 | 48.8% (inactive)
CC(C)C(NS(=O)(=O)c1cccs1)C(=O)NCCCN1CCCCCC1 (stereo not given) | -1.69% (inactive)
COc1ccc(OCCCC(=O)Nc2ccc(N3CCCCC3)cc2)cc1 | -1.89% (inactive)
CCCc1nnc(NC(=O)CCC(=O)N2CCN(c3nc(C)cc(C)n3)CC2)s1 | 0.06% (inactive)
COc1ccc(S(=O)(=O)Cc2ccc(C(=O)NCCCN3CCc4ccccc4C3)o2)cc1 | -0.56% (inactive)
COc1cccc(OC)c1OCCCCc1c(C)n[nH]c1C | 4.51% (inactive)
COc1cccc(OC)c1OCCCCCc1c(C)n[nH]c1C | -7.6% (inactive)
COCC(C)NC(=O)Cc1ccc(F)cc1 (stereo not given) | -4.61% (inactive)
O=C(NC1CCN(Cc2ccccc2)CC1)c1cccc(S(=O)(=O)Nc2ccc(F)cc2)c1 | 37.8% (inactive)
COc1ccc(NS(=O)(=O)c2cccc(C(=O)NC3CCN(Cc4ccccc4)CC3)c2)cc1 | 6.7% (inactive)
COCc1cc(C)nc(SCc2ccccc2)c1C#N | 15.8% (inactive)
COc1ccc(/C=C/C(=O)Oc2cccc(/C=N/NC(=O)c3cccc(F)c3)c2)cc1 | 7.76% (inactive)
O=C(Oc1cccc(-n2cnnn2)c1)c1ccccc1Cl | -11.6% (inactive)
Cc1ccc(NC(=O)c2noc(C(C)C)c2[N+](=O)[O-])cc1 | 0.01% (inactive)
CCc1ccccc1NC(=O)c1noc(C(C)C)c1[N+](=O)[O-] | 2.17% (inactive)
COc1ccc(C(C(=O)NC2CCCC2)N(Cc2ccco2)C(=O)c2snc(C(N)=O)c2N)cc1OC (stereo not given) | 3.33% (inactive)
